MITF TRPM1 HTS = activators of MITF-driven TRPM1 promoter reporter, primary screen, cell-based, SK-MEL-5, luciferase, single point. SK-MEL-5 TRPM1-promoter luciferase, 24 h; % of positive control, neutral wells = 0. activation, % at 12.5 µM. actives 0.75% (n = 300,000);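 active = mean activation of at least 80% with every replicate also reaching 80%; inconclusive = mean reaches 80% but some replicate falls short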;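 note: 0% = neutral control wells and 100% = parthenolide positive control wells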
MLL AF4-AF9 inh = inhibitors of AF4 peptide binding to AF9, primary screen, biochemical, AlphaScreen, biotin-AF4 peptide, FLAG-AF9, single point; Protein AF-9 (Homo sapiens), P42568; inhibition, % at 10 µM; actives 0.47% (n = 350,000);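 active = every replicate reaching a set inhibition limit, whatever the replicate mean, cut at about 25% in these data; inconclusive = mean inhibition reaches that limit but some replicates miss it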;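 note: 0% = plate neutral control median and 100% = total signal loss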
Target sequence (P42568 whole entry, looked up): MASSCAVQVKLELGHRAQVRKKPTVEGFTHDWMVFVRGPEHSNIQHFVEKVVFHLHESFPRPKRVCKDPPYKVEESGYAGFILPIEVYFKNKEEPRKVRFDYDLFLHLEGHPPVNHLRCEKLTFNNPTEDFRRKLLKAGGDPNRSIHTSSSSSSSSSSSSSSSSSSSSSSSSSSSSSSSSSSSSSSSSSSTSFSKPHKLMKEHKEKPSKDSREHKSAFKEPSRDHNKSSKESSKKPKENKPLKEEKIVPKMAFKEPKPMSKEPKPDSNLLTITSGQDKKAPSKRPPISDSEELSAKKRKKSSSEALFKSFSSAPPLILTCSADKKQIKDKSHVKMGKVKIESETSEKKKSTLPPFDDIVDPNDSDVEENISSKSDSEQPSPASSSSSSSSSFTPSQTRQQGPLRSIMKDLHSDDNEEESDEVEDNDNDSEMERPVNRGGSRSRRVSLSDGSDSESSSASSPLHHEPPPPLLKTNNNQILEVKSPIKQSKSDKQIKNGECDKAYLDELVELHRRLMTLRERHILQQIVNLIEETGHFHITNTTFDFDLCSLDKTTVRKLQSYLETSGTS
esBAF inh = Bmi1 luciferase reporter increase in mESCs, primary screen, esBAF inhibitor project, mouse ES cells, Bmi1 luciferase knock-in, single point; reporter increase, % at 12.5 µM; actives 2% (n = 350,000); 24 h; 100% = twice the neutral-well signal; in the data active = activation above about 40%; inconclusive = no clear call, values can overlap the other calls;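 note: 0% = median of the plate's neutral control wells and 100% = double that signal; a rise in the Bmi1 reporter signal indicates esBAF inhibition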
Wnt bcat act = Wnt/beta-catenin pathway activators, primary screen, cell-based, plate reader, single point | Wnt/beta-catenin reporter cell assay, activator | actives 1.2% (n = 300,000) | activation, % at 9.35 µM; in the data active = activation above about 30%, passing the limit was not always enough; inconclusive = no clear call, values can overlap the other calls;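 note: 0% = neutral control wells and 100% = positive control wells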
rRNA inh HTS = reduced GFP signal of wild-type E. coli, primary screen, bacterial rRNA inhibitor project, GFP/RFP fluorescence, OD600, single point. E. coli WT GFP vs humanized-ribosome RFP mutants, 24 h; hits give low values; DMSO median 0, no signal -100. GFP signal change (wild-type ribosome), % (test concentration not listed). actives 1.6% (n = 350,000). AID 720706, 2013;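 active = significant combined selectivity score with lowered wild-type GFP, culture density cut under 30%, mutant RFP and density less affected; inactive = any of these conditions unmet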
AlphaScreen intf = AlphaScreen signal interference counter-screen, dose response, artefact control, biochemical, cherry-picked samples, luminescence. shares compounds with MLL AF4-AF9 inh. actives 45% (n = 530). AC50, µM (highest dose often 12 µM), for inactives: at the top dose activity change, negative = inhibition; cut-off not given, nearly all actives have AC50 up to about 14 µM
An asterisk follows results filed as active; ? = inconclusive; . = not tested or not shown; ! = not confirmed by another sample. Rows were chosen to be rich in hits. Some 3.7% of all compounds tested hit in one or more screens of this group.

SMILES	MITF TRPM1 HTS	MLL AF4-AF9 inh	esBAF inh	Wnt bcat act	rRNA inh HTS	AlphaScreen intf
Oc1c(C(c2ccccn2)N2CCCCC2)cc(Cl)c2cccnc12 (stereo not given)	-29.3	57.7*	.	58.8*	-43.0	8.67µM*
C#CCOCCOCCOCCNc1nc(N2CCN(C(=O)[C@H](CCCN=C(N)N)n3cc(C(N)[C@@H](C)CC)nn3)CC2)nc(N2CCN(C(=O)[C@H](CCCCN)n3cc([C@@H](N)CC(N)=O)nn3)CC2)n1 (stereo not given in full)	3.5	36.8*	2.5	0.3	9.9	-13.0%
O=C(NCc1ccccn1)Nc1ccc(Cl)cc1Cl	53.4	-1.2	.	14.5	3.4	.
COCCN=c1scc(-c2ccco2)n1/N=C/c1ccc(O)c(O)c1O	5.7	32.9*	14.0	11.7	16.3	-6.1%
Cn1c(=O)cc2c3c(c(N4CCCCC4)ccc31)C(=O)c1ccccc1-2	.	54.3*	.	0.1	0.7	10.3µM*
C[C@@H]1CN([C@@H](C)CO)C(=O)Cc2cc(N(C)C)ccc2O[C@H]1CN(C)Cc1ccc(Cl)c(Cl)c1	.	48.4*	-1.7	.	-29.5	12.1µM*
COc1ccc(OC)c(C2=NOC(C(=O)Nc3c(C)n(C)n(-c4ccccc4)c3=O)C2)c1 (stereo not given)	-4.8	-7.6	-2.7	-1.3	4.5	4.6%
Cc1csc(Nc2ccccc2)[n+]1-c1ccccc1	1.3	27.8*	.	27.7	-13.0	-35.3%
C[C@@H]1CN([C@@H](C)CO)C(=O)c2cc(NS(=O)(=O)c3ccc(F)cc3)ccc2O[C@@H](C)CCCCO[C@@H]1CN(C)Cc1ccc(C(F)(F)F)cc1	.	-9.4	-0.1	.	-4.5	.
CCN(CC)c1ccc(C(=C2C=CC(=[N+](CC)CC)C=C2)c2ccc(N(CC)CC)cc2)cc1	.	98.1*	-86.7	-24.7	.	0.256µM*
CC(C)NC(=O)Nc1ccc2c(c1)CC(=O)N([C@H](C)CO)C[C@@H](C)[C@H](CN(C)CC1CC1)O2	.	-2.9	2.8	.	0.3	.
CCCCN(C(=O)c1cc(CC)c(C)s1)c1c(N)n(CC(C)C)c(=O)[nH]c1=O	12.9	2.2	0.8	-0.9	-5.1	.
Cn1cc(C(=O)N/N=C/c2c(O)ccc3ccccc23)ccc1=O	-68.6	23.6	.	-4.8	-2.8	-11.0%
Nc1ccc(N)c(C(=O)O)c1	-24.1	26.7*	-5.5	-1.5	.	-8.0%
CN1CCN(C(c2ccc(C(F)(F)F)cc2)c2cc(Cl)c3cccnc3c2O)CC1 (stereo not given)	.	81.5*	.	18.4	-50.6	2.06µM*
C[C@@H]1CCCCO[C@H](CN(C)Cc2ccc(Cl)c(Cl)c2)[C@@H](C)CN([C@H](C)CO)C(=O)c2cc(N(C)C)ccc2O1	.	49.7*!	-2.2	-0.8	-15.3	-37.9%
CN=c1scc(-c2ccccc2F)n1/N=C(\C)c1cccnc1	16.9	36.9*	.	18.6	-48.6	-31.1%
CC(C)C[C@@H](C(=O)NC1CCN(Cc2ccccc2)CC1)N1C(=O)N2CCc3c([nH]c4ccccc34)[C@@]2(C)C1=O	-49.6	37.5*	-1.0	-2.9	8.0	-2.4%
CN(C)c1ccc(N=Nc2ccccc2Br)cc1	8.6	35.0*	-30.9	27.7	-12.1	11.6µM*
Cc1nc(N2N=C3/C(=C/c4ccc(F)cc4)CCCC3C2c2ccc(F)cc2)sc1C(=O)N(C)C (stereo not given)	-11.0	.	-11.8	-1.4	.	.
C[C@@H]1CN([C@H](C)CO)C(=O)c2cc(-c3cccc(C#N)c3)cnc2O[C@H]1CN(C)Cc1ccc(F)cc1	.	1.7	1.7	.	0.1	.
CC(C)n1ncc2c(C(=O)Nc3ccc(S(N)(=O)=O)cc3)cc(C3CC3)nc21	-7.8	?	0.0	-6.4	-8.0	-13.8%
COc1ccc(N2CCN(C(=O)C3CCCN(S(=O)(=O)c4c(C)noc4C)C3)CC2)cc1 (stereo not given)	7.1	27.8*	.	2.9	-6.1	-4.7%
CC1Cc2ccccc2N1C(=O)c1ccc(N2CCCC2)c([N+](=O)[O-])c1 (stereo not given)	8.6	23.2	11.0	-1.0	-33.2	-20.9%
CC(C)COC(=O)N1CCCCC1c1cc(C(=O)NC(C)C)no1 (stereo not given)	.	1.3	1.8	-0.2	8.9	.
SMILES	MITF TRPM1 HTS	MLL AF4-AF9 inh	esBAF inh	Wnt bcat act	rRNA inh HTS	AlphaScreen intf
COc1ccc(C2(CNC(=O)c3ccc(OC)c([N+](=O)[O-])c3)CCOCC2)cc1OC	5.4	.	-2.3	.	.	.
COc1ccc2c3c([nH]c2c1)[C@H](CO)N(C(=O)Nc1ccc(F)cc1)CC31CCN(Cc2cc(-c3ccccc3)on2)CC1	.	-0.7	.	.	-1.5	.
CNC[C@H](Cc1ccccc1)NC[C@@H](Cc1cccc2ccccc12)NCCc1ccc(C)cc1	4.8	44.6*	-45.4	-14.3	-48.8	-23.7%
CCN(CC)CCNc1cccc2sc3ccccc3c(=O)c12	.	28.9*	-11.2	2.4	.	2.17µM*
Clc1nc2c(-c3ccccc3)nnn2c2ccccc12	-57.3	8.7	-79.3	0.5	10.0	.
NCCc1c(-c2ccccc2)n(-c2ccccc2)c2ccccc12	-52.6	47.4*	.	-1.4	-58.9	13.8µM*
O=C(COC(=O)c1ccc(O)cc1)Nc1ccc2c(c1)OCCO2	51.0	-3.4	?	2.3	-15.6	.
COc1ccc(S(=O)(=O)N2CCC(C(=O)NCCCN3CCOCC3)CC2)cc1	17.1	-2.4	-3.1	-0.3	10.2	.
O=C(c1nnc(Cc2ccc(Cl)cc2)o1)N1CCc2ccccc2C1	-8.6	-7.4	-5.6	2.6	-23.8	.
Nc1ccccc1NC1CCCCC1	7.7	32.6*	.	0.6	-35.1	9.99µM*
Cc1ccccc1S(=O)(=O)NC(=O)C1(C)CCN1C(=O)CC1CCCCC1 (stereo not given)	.	-2.9	-0.7	-1.9	11.0	.
COc1ccccc1N(C(C)=O)C1=C(Cl)C(=O)c2ccccc2C1=O	.	28.2*	1.7	-5.4	-8.7	4.36µM*
COCC#Cc1cnc2c(c1)C(=O)N([C@H](C)CO)C[C@H](C)[C@@H](CN(C)Cc1ccccc1)O2	.	0.3	-1.0	.	4.5	.
CC(C)N1CCN(c2ccc(OCC3COC(Cn4cncn4)(c4ccc(Cl)cc4Cl)O3)cc2)CC1 (stereo not given)	1.1	20.1	.	-0.8	-0.2	-30.8%
O=C(NCCc1cccs1)C1CCC(=O)N(CCc2cccc(F)c2)C1 (stereo not given)	4.2	0.4	-4.6	-0.1	2.6	.
CCOC(=O)CN1CC23C=CC(O2)C(C(=O)O)C3C1=O (stereo not given)	9.3	-4.9	-13.5	0.2	12.5	.
Cc1cc(C)n(-c2nc(NCCCN(C)C)c3c4c(sc3n2)COC(C)(C)C4)n1	.	.	-0.9	3.5	-6.9	.
COC(=O)COc1cc2ccccc2cc1C(=O)Nc1ccccc1	2.4	-2.3	.	6.9	1.6	.
COc1ccccc1C(=O)NC(=S)Nc1ccc(N2CCN(C(=O)c3ccco3)CC2)cc1	-13.9	6.2	12.8	-7.8	-9.1	.
Cc1c(C(=O)OCC(=O)N(C)c2ccccc2)cccc1[N+](=O)[O-]	-2.3	2.9	.	-2.0	-7.6	.
CC1CCC2(CC1)NC(=O)N(CC(=O)Nc1ccccc1-c1ccccc1)C2=O (stereo not given)	0.5	-0.3	-3.2	-0.9	-14.6	.

Assay outcomes from PubChem BioAssay.
